# High-throughput results (PubChem)
# BAZ2B inh – blocks human BAZ2B; 360,000 tested, 4.4% active; Q9UIF8; AlphaScreen BAZ2B-H3K14Ac peptide displacement; AID 504333; Potency, µM (titrated, usually from 114 µM), for the others: top-dose activity change, negative = inhibition, most hits filed as inhibitors; further: potency means the concentration at half of the fitted maximal effect; on the % scale 0 is the no-effect control and ±100 the full control effect; nearly all actives have a fitted effect of over 60% in size
#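 BAZ2B (50 nM) with biotin-H3(5-23)K14Ac peptide (50 nM) in PBS pH 7.4, 0.01% Tween-20, preformed 30 min, then compound 30 min at room temperature; top concentration 110uM. AlphaScreen streptavidin donor/nickel chelate acceptor beads (10 ug/mL final), 20 min dark, signal read.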
# G9a inh – inhibitors of human histone lysine methyltransferase G9a | Q96KQ7 | G9a H3K9 monomethylation, AlphaScreen, 2 h | Potency, µM (series often up to 102 µM), for the others: at the highest dose activity, negative = inhibition, hits mostly inhibitors | 350,000 tested, 8.8% active | AID 504332; further: potency means the concentration at half of the fitted maximal effect; on the % scale 0 is the no-effect control and ±100 the full control effect; nearly all actives have a fitted effect of over 75% in size
#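 Enzyme 20 nM + cpd, 15 min RT; add b-H3K9 pep 500 nM / SAM 20 uM; 2 h RT; anti-H3K9me1 Ab 0.5 ug/mL + SA donor / anti-rabbit acceptor beads 20 ug/mL each, 10 min; AlphaScreen read.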
# HP1b binding inh – HP1-beta chromodomain-methylated histone interaction inhibition; P83916; AlphaScreen HP1-beta / biotin-H3K9me3 peptide binding; Potency, µM (top dose mostly 114 µM), for inactives: at the highest dose activity change, negative = inhibition, usual class: inhibitors; 390,000 tested, 0.56% active; AID 540317; further: potency means the concentration at half of the fitted maximal effect; nearly all actives have a fitted effect of over 70% in size
#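 Compound inhibition of the preformed complex between 50 nM HP1-beta and 50 nM biotinylated H3K9me3 peptide was read by AlphaScreen. Buffer was PBS pH 7.4 with 0.01% Tween-20. Incubations ran 30 min at room temperature, with 10 ug/mL donor/acceptor beads.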
# Six1-Eya2 inh – inhibitors of human Six1/Eya2 interaction. AID 651725. 360,000 tested, 0.56% active. Q15475+O00167. AlphaScreen GST-Six1/His-Eya2 binding, biochemical; hits give low values. activity change, % (no concentration beside the values); in the data active means activity change below about -65%; inconclusive means mostly about -30% to -63%; further: on the % scale 0 is the no-effect control and ±100 the full control effect
#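 AlphaScreen luminescence read after one hour at 37 °C in darkness. Pin-transferred compounds met GST-Six1 and His-Eya2 protein (5X stock 250 nM/500 nM) plus glutathione donor and Ni-chelate acceptor beads (5X, 50 ug/mL).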
# CtBP-E1A blk – inhibitors of CtBP/E1A interaction; AID 651724; 340,000 tested, 0.49% active; AlphaScreen GST-E1A/His-CtBP binding, 1536-well; hits give low values; activity change, % (concentration not given with the values); in the data active means activity change below about -65%; inconclusive means mostly about -30% to -63%; further: on the % scale 0 is the no-effect control and ±100 the full control effect
#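 Protein mix (5X: 125 nM each GST-E1A, His-CtBP) was incubated with pinned compound 2 h at 37 deg C in dark, in 50 mM Tris pH 8.0 buffer with 300 mM NaCl. Glutathione donor and nickel acceptor beads followed; AlphaScreen signal read after 1 h.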
# JMJD2A Tudor – blocks the human JMJD2A Tudor domain; O75164; AID 504339; Potency, µM (highest dose often 114 µM), inactives show at the top dose activity change, negative = inhibition, hits mostly inhibitors; 390,000 tested, 4.4% active; AlphaScreen JMJD2A-Tudor / H3K4me3 peptide binding; further: potency means the concentration at half of the fitted maximal effect; on the % scale 0 is the no-effect control and ±100 the full control effect; nearly all actives have a fitted effect of over 50% in size
# Target sequence (O75164 whole entry, looked up, the tested form may be a part): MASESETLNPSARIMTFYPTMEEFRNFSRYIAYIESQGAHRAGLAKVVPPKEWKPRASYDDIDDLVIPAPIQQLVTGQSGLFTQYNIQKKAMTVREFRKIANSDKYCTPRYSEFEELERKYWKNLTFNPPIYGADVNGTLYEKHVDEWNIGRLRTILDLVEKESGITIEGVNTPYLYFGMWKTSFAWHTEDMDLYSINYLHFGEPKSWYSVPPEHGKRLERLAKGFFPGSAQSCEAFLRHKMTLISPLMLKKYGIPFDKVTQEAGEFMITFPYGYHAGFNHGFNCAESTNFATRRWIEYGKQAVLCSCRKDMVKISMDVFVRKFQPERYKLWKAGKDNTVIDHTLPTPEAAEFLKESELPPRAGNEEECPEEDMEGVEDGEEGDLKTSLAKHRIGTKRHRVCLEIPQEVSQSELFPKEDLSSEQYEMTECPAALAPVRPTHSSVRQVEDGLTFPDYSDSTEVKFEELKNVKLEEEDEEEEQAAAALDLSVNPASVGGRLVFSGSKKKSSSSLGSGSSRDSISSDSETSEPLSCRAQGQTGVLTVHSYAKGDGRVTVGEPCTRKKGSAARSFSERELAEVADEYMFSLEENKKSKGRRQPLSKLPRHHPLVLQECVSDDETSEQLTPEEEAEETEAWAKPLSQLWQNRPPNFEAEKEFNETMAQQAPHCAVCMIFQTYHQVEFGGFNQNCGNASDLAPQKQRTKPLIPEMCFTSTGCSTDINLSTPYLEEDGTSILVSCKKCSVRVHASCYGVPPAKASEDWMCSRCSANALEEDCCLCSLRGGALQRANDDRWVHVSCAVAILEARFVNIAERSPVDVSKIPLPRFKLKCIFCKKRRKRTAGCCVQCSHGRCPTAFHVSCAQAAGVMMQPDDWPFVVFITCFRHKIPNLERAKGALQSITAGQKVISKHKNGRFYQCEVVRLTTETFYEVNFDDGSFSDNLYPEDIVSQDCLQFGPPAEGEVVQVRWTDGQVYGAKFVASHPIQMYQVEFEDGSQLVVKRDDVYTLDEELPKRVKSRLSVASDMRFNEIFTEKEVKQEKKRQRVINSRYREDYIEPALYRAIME
# * hit, by the source's call; u = inconclusive; x = no result given; [ ] = another dose, or the depositor's remark. In the library only some 10% were active in any assay of this set; here they are far more common. Unless noted, the call rests on the fitted dose curve; in most records, active means well fitted inhibition curve with a large enough effect; inconclusive means small, poorly fitted or top-dose-only effect; inactive means no such curve, though single readings can be large or run the other way.
SMILES,BAZ2B inh,G9a inh,HP1b binding inh,Six1-Eya2 inh,CtBP-E1A blk,JMJD2A Tudor
CCC(=O)N1CCc2cc(S(=O)(=O)NC(C(=O)NCCc3ccccc3)C(C)C)ccc21 (centres undefined),x,-3%[59 µM],8%,x,x,-13%
O=C(NC(=S)NC1CCCc2ccccc21)c1ccc(F)cc1 (centres undefined),u,-22%,-12%,-18,3,79µM*
Cc1cc(C(=O)c2ccccc2)c(NC(=O)CN2CCOCC2)s1,-17%,10%[59 µM],64%,-9,x,-10%
Cc1onc(-c2ccccc2)c1C(=O)NNC(=S)NC(=O)c1ccc2c(c1)OCO2,-17%,50µM*,-16%,-1,-8,-36%
Fc1ccc(NCc2ccccc2-c2nnc(-c3ccccc3Cl)o2)cc1,2%,6%[59 µM],15%,x,x,-13%
COc1ccc2c(c1)c1c(c(=O)n(-c3cccc(Cl)c3)c(=O)n1C)n2C,-1%,-2%[59 µM],38%,x,x,3%
Cc1ccc(C(=O)/C=C/c2cc(Br)cc(Br)c2O)o1,u,35µM*,-19%,-17,x,u
COc1ccc(-c2cc(C(F)(F)F)n3nc(C(=O)O)cc3n2)cc1OC,u,15%[59 µM],21%,-70*,u,-16%
Cc1ccc(NC(=O)CSc2nnc(-c3ccco3)c(-c3ccco3)n2)cc1,32µM*,u,u,u,-22,56µM*
CCOc1ccccc1CNC(=O)Cn1nc(C)c2nn(-c3ccc(Cl)cc3)c(C)c2c1=O,2%,9%[59 µM],24%[57 µM],x,x,-17%
Cc1cccc(NNC(N)=S)c1C,-24%,20µM*,28%,1,-4,-13%
COc1ccc(Cn2cc(S(=O)(=O)c3ccc(C)cc3)c(=O)c3cc(F)ccc32)cc1,-4%,u,29%,x,x,-11%
Cc1cc(C)c(NC(=O)/C(=C/c2ccco2)c2ccccc2)c(C)c1,-36%,45µM*,-3%,-6,-7,-33%
Cc1c(Cl)cccc1NC(=S)Nn1cnnc1,u,8.9µM*,-16%,0,0,-28%
COc1ccc2nc(/N=C/c3c(C)[nH]n(-c4ccc(C)cc4C)c3=O)sc2c1,-36%,8%,30%,-70*,-88*,-9%
Cc1ccc2c(Cl)cc(Cl)c(OCC(=O)NC(=O)NCc3ccco3)c2n1,x,3%[59 µM],12%,-5,2,u
COc1ccc(-n2nc3cc(C)c(NC(=O)c4ccc(-c5ccc(Br)cc5)o4)cc3n2)cc1,5%,3%[59 µM],15%,x,x,-13%
O=C1Cc2ccccc2C(=O)N1CCc1ccccc1,4%,32µM*,35%,6,-6,-22%
CCOC(=O)C1=C(C)N(CCCC(=O)O)C(=O)NC1c1ccccc1Cl (centres undefined),x,x,18%,6,-14,-12%
CC(=O)C1=C(C)OC(N)=C(C#N)C1c1cccc([N+](=O)[O-])c1 (centres undefined),-34%,45µM*,7%,-5,x,-14%[11.4 µM]
COc1ccc(C)cc1NC1(c2ccccc2)C(=O)c2ccccc2C1=O,u,13µM*,u,x,x,28µM*
O=C(NCc1ccccc1)c1ccc(C2SCC(=O)N2Cc2ccccc2)cc1 (centres undefined),-2%,-14%[59 µM],30%,-3,0,5%
O=C(O)CC1C(=O)NCCN1C/C=C/c1ccccc1 (centres undefined),11%,u,58%,1,3,-21%
CC(=O)Cn1cnc2c(sc3nc(C)cc(C)c32)c1=O,-15%,2%,25%,-22,2,-13%
Cc1ccc(N(C)S(=O)(=O)c2nnc(NC(=O)CC(C)C)s2)cc1,14%,9%[59 µM],96%,x,x,12%
SMILES,BAZ2B inh,G9a inh,HP1b binding inh,Six1-Eya2 inh,CtBP-E1A blk,JMJD2A Tudor
O=C(Oc1ccc(/C=N/Nc2ccccc2)cc1)c1ccccc1,-11%,-5%[0.0925 µM],16%,u,-11,2%[57.1 µM]
C/C(=N\NC(=O)c1nnn(-c2nonc2N)c1CN1CCCCCC1)c1ccc(Br)cc1,-2%,50µM*,44%,-30,0,-7%
COc1cc(-c2c(C(C)=O)c(C)nc3c2C(=O)c2ccccc2-3)cc(OC)c1OC,-1%,7%,15%,-3,10,5%
COc1ccc(C2c3cc(OC)c(OC)cc3CC(=O)N2c2ccc(C)cc2)cc1 (centres undefined),-27%,-27%[59 µM],13%,x,x,-29%
Cc1cccc(-n2c(SCC(=O)Nc3nonc3C)nnc2-c2ccoc2C)c1,-37%,-31%[59 µM],4%,-4,-2,-26%
COc1ccc(-c2[nH]ncc2CN2CCCCCCC2)c(OC)c1,u,x,-10%,-1,10,u
Cc1ccc(-c2cn3c4c(=O)n(C)c(=O)n(C)c4nc3n2-c2cccc(Cl)c2)cc1,-1%,2%[59 µM],56%,x,x,-5%
CCn1cc(C(=O)O)c(=O)c2cnc(N3CCN(C(=S)Nc4ccccc4Cl)CC3)nc21,-4%,56µM*,6%,-16,u,-2%
CCN1CCN(Cc2c(C(=O)N/N=C(\C)c3ccc(Cl)cc3)nnn2-c2nonc2N)CC1,u,28µM*,36%,-4,-10,-27%
CCN1CCCC1CNC(=O)c1ccc(N2CCOCC2)c(NS(=O)(=O)c2ccc(OC)cc2)c1 (centres undefined),-16%,50µM*,30%,-1,x,-17%
O=C(/C=C/c1ccco1)NC(=S)Nc1ccc(O)c(-c2nc3ccccc3s2)c1,-4%,40µM*,-1%,-2,-7,u
COc1ccccc1-n1c(CNC(=O)c2ccc(S(=O)(=O)N3CCCCC3)cc2)n[nH]c1=S,-16%,22µM*,20%,10,-6,8.9µM*
COC(=O)c1ccc(C2NC(c3ccc4c(c3)OCO4)=CC(c3ccccc3O)N2)cc1 (centres undefined),x,x,6%,x,x,-30%
O=C(NN1C(=O)/C(=C/c2ccc(O)c([N+](=O)[O-])c2)SC1=S)c1ccccc1Cl,35µM*,14µM*,u,u,u,u
Cc1cccc(-c2noc(CCC(=O)NCCc3ccccc3)n2)c1,15%,9%,54%,8,0,-11%
CN(C)CC(=O)c1ccc(-c2ccccc2)cc1,x,32µM*,35%,2,1,-20%
CCOc1cc(CNc2ccc3c(c2)OCCO3)cc(Br)c1OCC,25µM*,x,-76%,-67*,u,45µM*
O=C(COC(=O)c1cc(S(=O)(=O)N2CCc3ccccc3C2)ccc1Cl)NCc1ccco1,u,40µM*,u,-18,4,79µM*
CN1CCN(Cc2ccc(Sc3ccc(Cl)cc3)c([N+](=O)[O-])c2)CC1,32µM*,-44%,-29%,-16,u,u
Cc1ccnc2nc(NC(=O)c3ccccc3Cl)nn12,0%,7%[59 µM],15%,x,x,-19%
O=C(O)C1C2C=CC(C3CC23)C1C(=O)N1CCc2ccccc21 (centres undefined),-6%,79µM*,-28%,-5,-12,20µM*
COc1ccccc1CNC(=O)c1cnc(N(C)C)nc1,-6%,23%[59 µM],9%,x,x,-9%
